Activity calls are given as the source filed them.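 Rule for the calls: active = calcium signal rise more than 3 SD above the low-dose agonist control mean, in both duplicate plates and the primary screen; inactive = the rest.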

This experiment can be described thus: nonspecific potentiation of DAMGO calcium response – cell-based, HEK293 mu-opioid receptor line, counter-screen for TRPC4 allosteric potentiator project, confirmation (AID 449724).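 Note: HEK293 cells carrying mu-opioid receptor only with no TRPC4 channel.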 The following applies: HEK293 mu-opioid receptor cells, Fluo-4 calcium flux, at 10 µM, compound added before EC20 DAMGO stimulus. In general terms: The purpose of a counterscreen is to sort out artefacts and off-target activity.
As for `Cc1cc(-c2ccc(C)c(S(=O)(=O)NCCCN(Cc3ccccc3)C(C)C)c2)on1`, the result was inactive.

With `CCc1nc(NCCc2ccccn2)c2nnn(Cc3ccccc3F)c2n1`, the outcome was inactive.

In the case of `Cc1sc2ncnc(NCC(C)(C)N3CCOCC3)c2c1C`, the result was inactive.

On to `Cc1ccc(N2CCN(c3ccc(NCc4nc5ccccc5n4C)cc3)CC2)cc1`, for which the result was inactive.

Consider `COc1ccc(C(CNC(=O)CN2C(=O)NC3(CCCC3)C2=O)N(C)C)cc1` (stereo not given), for which the result was inactive.

Take `Cc1cccc(NC(=S)NCC(c2cccnc2)N(C)C)c1C` (stereo not given): the outcome was inactive.

`Cc1ccccc1OCC(=O)NNC(=S)NC(=O)c1ccco1`: the outcome was inactive.

For the molecule `Cc1ccc(Sc2cc(C(=O)NCCN(C)C)c3ccccc3n2)cc1`, the outcome was inactive.

For `O=C(O)c1ccc(-c2ccc(/C=c3/sc4nc5ccccc5n4c3=O)o2)cc1Cl`, the result was inactive.

In the case of `Cc1ccccc1C(=O)NNC(=S)NC(=O)c1ccccc1`, the result was inactive.

`CN(C)C(CNC(=O)c1ccc2ccccc2n1)c1ccccc1` (stereo not given): the result was inactive.

On to `Cc1cc(NC(=O)CN2CCc3ccccc3C2)nc2c1c(=O)oc1ccccc12`, for which the result was inactive.

As to `Cn1c(CN2CCN(c3cccc(Cl)c3)CC2)nc2ccccc21`, the result was inactive.

In the case of `CN(C)C(CNC(=O)c1cnc(Cl)c(Cl)c1)c1ccccc1` (stereo not given), the result was inactive.

Turning to `Cc1ccc(Cl)cc1NC(=O)CNCC(c1ccccc1)N(C)C` (stereo not given), the outcome was inactive.

In the case of `CN(C)CCCN(C(=O)c1ccc(S(=O)(=O)N2CCOCC2)cc1)c1nc2ccc(F)cc2s1`, the result was inactive.

For `CN(C)CCN(C(=O)c1cccc2ccccc12)c1nc2cc3c(cc2s1)OCO3`, the result was inactive.

Consider `Cc1ccc2c(C)c(C(=O)N(Cc3cccs3)C3CCS(=O)(=O)C3)oc2c1` (stereo not given), for which the outcome was inactive.

`CCN1CCN(c2c(Cl)cccc2NC(=O)c2ccc3nsnc3c2)CC1`: the outcome was inactive.

As to `O=C(C1CCCN(Cc2ccncc2)C1)N1CCc2ccccc2C1` (stereo not given), the outcome was inactive.

Turning to `CCN(c1ccccc1)S(=O)(=O)c1ccc(C(=O)N(CCCN(C)C)c2nc3cc4c(cc3s2)OCO4)cc1`, the outcome was inactive.

Consider `CC1CCCN(CCCNC(=O)c2ccc3c(c2)N(Cc2ccccc2F)C(=O)c2ccccc2S3(=O)=O)C1` (stereo not given), for which the result was inactive.

As for `O=C(Nc1nnc(-c2ccccc2Cl)o1)c1nc2ccccc2s1`, the result was inactive.

Consider `COc1ccc(C(=O)NC(=S)NNC(=O)CCc2ccccc2)cc1`, for which the outcome was inactive.

With `Cc1cc(-c2nn(-c3ccccc3F)cc2CNCCc2cnc[nH]2)c(C)s1`, the result was inactive.

Turning to `Cc1ccc(C(=O)NC(=S)NNC(=O)c2ccccc2)cc1`, the result was inactive.

On to `Cc1csc2c(N3CCN(C(=O)NC(C)(C)C)CC3)ncnc12`, for which the outcome was inactive.

As for `COC(=O)[C@@]1(Cc2ccc(F)cc2)[C@H]2c3cc(C(=O)N(C)C)n(CCc4ccccn4)c3C[C@H]2CN1C(=O)c1ccccc1`, the result was inactive.

In the case of `CN(CCc1ccccn1)C(=O)CC1C(=O)NCCN1Cc1ccccc1C(F)(F)F` (stereo not given), the result was inactive.

Consider `COc1cc(/C=C/C(=O)c2ccc3c(c2)OCO3)cc(Cl)c1O`, for which the outcome was inactive.

Consider `CCn1c(N2CCN(C(=O)Nc3ccc(F)cc3)CC2)nc2ccccc21`, for which the result was inactive.

Regarding `O=S(=O)(c1ccccc1)c1nnn2c1nc(NC1CCN(Cc3ccccc3)CC1)c1cc(Cl)ccc12`, the result was inactive.

For `CCOC(=O)c1oc2ccc(OC)cc2c1NC(=O)CN1CCN(C)CC1`, the outcome was inactive.

On to `C=CCn1c(CCNC(=O)C(C)(C)C)nc2ccccc21`, for which the outcome was inactive.

With `CCOC(=O)C1(CCOc2ccccc2)CCN(Cc2ccc3c(c2)OCCO3)CC1`, the outcome was inactive.

In the case of `Cc1cc(C)n(-c2nc(SCCN(C)C)c3c4c(sc3n2)CCCC4)n1`, the outcome was inactive.

With `COc1cc(OC)cc(C(=O)NC2CCCN(Cc3ccc(Cl)cc3)C2)c1` (stereo not given), the result was inactive.

Turning to `CN(C)C(CNC(=O)CCc1c[nH]c2ccccc12)c1ccccc1` (stereo not given), the result was inactive.

`CCCCN(CC)CCCNC(=O)Cn1nc(Cc2ccncc2)c2ccccc2c1=O`: the result was inactive.

Take `COC(=O)C1=C(C)N(Cc2ccccc2)C(=NCCc2ccccn2)N[C@H]1c1cccc(F)c1`: the outcome was inactive.

(Values after PubChem BioAssay.)
